Assay outcomes as filed in PubChem.
FLuc modulator – counter-screen for miR-21 project: firefly luciferase inhibitors or activators; purified FLuc, Km substrates, luminescence inhibition; Potency, µM (doses to about 57.5 µM), usual class: inhibitors; 360,000 tested, 6.9% active; AID 588342; note: nearly all actives have a fitted effect of over 55% in size
Target sequence (P08659 whole entry, looked up): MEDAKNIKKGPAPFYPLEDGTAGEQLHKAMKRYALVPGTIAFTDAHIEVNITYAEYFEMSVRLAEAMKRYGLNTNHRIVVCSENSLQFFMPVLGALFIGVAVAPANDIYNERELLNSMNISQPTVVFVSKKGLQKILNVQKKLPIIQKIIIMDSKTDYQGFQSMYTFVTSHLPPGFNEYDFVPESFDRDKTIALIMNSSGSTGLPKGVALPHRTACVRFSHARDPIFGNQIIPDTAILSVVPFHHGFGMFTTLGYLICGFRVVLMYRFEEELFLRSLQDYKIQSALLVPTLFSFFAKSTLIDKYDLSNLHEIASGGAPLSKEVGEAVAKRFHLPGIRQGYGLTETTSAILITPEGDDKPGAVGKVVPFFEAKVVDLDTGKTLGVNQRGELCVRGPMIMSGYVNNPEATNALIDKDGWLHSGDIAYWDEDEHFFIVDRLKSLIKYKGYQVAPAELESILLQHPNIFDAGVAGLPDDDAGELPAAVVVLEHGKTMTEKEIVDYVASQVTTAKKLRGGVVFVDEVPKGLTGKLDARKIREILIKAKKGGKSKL
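Purified P. pyralis luciferase (10nM final) with 10uM D-luciferin and 10uM ATP (Km levels) in 50mM Tris acetate pH 7.5, 10mM Mg acetate, 0.01% Tween-20, 0.05% BSA; qHTS 6-point titration, ~60 µM downward; luminescence read.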
ELG1 genotox – inducers of genotoxicity in HEK293T ELG1-luciferase cells; HEK293T ELG1-luciferase reporter, luminescence, 16 h; AID 504466; 330,000 tested, 1.3% active; Potency, µM (series often up to 46 µM), usual class: activators; note: nearly all actives have a fitted effect of over 60% in size
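Screening used a luciferase reporter fused to human ELG1 in HEK293T cells. Luminescence was read on a CCD plate imager after 16 hr exposure and 30 min ONE-Glo incubation.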
KinaseGlo FLuc – counter-screen: inhibitors of Kinase-Glo firefly luciferase | Potency, µM (doses to about 38.3 µM), most hits filed as inhibitors | Kinase-Glo luciferase, ATP luminescence, 8 min | Q27757 | 200,000 tested, 0.28% active; note: nearly all actives have a fitted effect of over 60% in size
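Compound is pinned into ATP-containing buffer (10 uM ATP, imidazole pH 7.2, 7 mM MgCl2). Kinase-Glo luciferase reagent is then added. Light output is recorded following an 8-min room-temperature incubation.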
NPC1 promoter act – activates the NPC1 promoter | Potency, µM (highest dose often 9.22 µM), most hits filed as activators | Huh7 NPC1 promoter luciferase reporter, 24 h | AID 485313 | 320,000 tested, 2.4% active; note: nearly all actives have a fitted effect of over 60% in size
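Huh7 cells stably carrying NPC1 promoter–luciferase, plated in Opti-MEM with 10% FBS for 2 h, were exposed to compound in DMSO for 24 h at 37 °C; luciferase reagent was added for 10 min and luminescence read.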
SMN2 splice up – SMN2 splice variant enhancement; Potency, µM (series often up to 46.1 µM), actives largely listed as activators; HEK293 SMN2-luciferase splicing reporter, luminescence, 30-36 h; 210,000 tested, 2.8% active; AID 1458; note: nearly all actives have a fitted effect of over 55% in size
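HEK293 cells carry an SMN2 minigene-luciferase reporter in which exon 7 inclusion puts luciferase in frame. Cells were seeded at 2000 cells/well, attached for 10-12 hours, then exposed to compounds for 30-36 hours at 37C before ONE-Glo luminescence.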
Rab9 promoter act – Rab9 promoter activation; Huh7 Rab9 promoter-luciferase reporter, luminescence, 24 h; Potency, µM (titrated, usually from 9.22 µM), actives largely listed as activators; 320,000 tested, 2.8% active; AID 485297; note: nearly all actives have a fitted effect of over 60% in size
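Rab9 promoter-driven luciferase in stably transfected Huh7 cells; 1500 cells/well rested 2 h, exposed to compound in DMSO for 24 h at 37 °C, 5% CO2. Luminescence read 10 min after adding luciferase reagent at ambient temperature.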
A number is an active result; [ ] = dose if it differs, or a comment. Most compounds without a hit are left out; they make up all but 7.4% or so of the library. Calls come from the whole dose curve; as a rule, active = well fitted curve in the direction sought with a large enough effect; inconclusive = small, poorly fitted or top-dose-only effect, or another doubt; inactive = no such curve, though single readings can be large; an effect the other way counts as inactive or inconclusive.

`O=C(c1ccsc1)N1CCCC(Nc2cccc(F)c2)C1` (configuration not stated) gave FLuc modulator inactive, ELG1 genotox inactive, NPC1 promoter act inactive and Rab9 promoter act inactive.
Screening CC(C)(C)NC(=O)C(c1ccc(-c2ccccc2)cc1)N(C[C@H]1CC[C@@H]([C@@H]2CC[C@H](CO)O2)O1)C(=O)c1ccc(C(C)(C)C)cc1 (some centres not stated) returned ELG1 genotox inactive.
Screening O=C(O)c1cc(-c2ccc3c(c2)OCO3)nc2ccc(Br)cc12 returned FLuc modulator 3µM, ELG1 genotox inactive, KinaseGlo FLuc inactive, NPC1 promoter act inactive, SMN2 splice up inactive and Rab9 promoter act inactive.
For Cc1ccc(CS(=O)(=O)CC(C)(O)c2ccc(Cl)cc2)cc1 (configuration not stated) the results were FLuc modulator inactive, ELG1 genotox inactive, NPC1 promoter act inactive and Rab9 promoter act inactive.
`Cc1ccnc(NC(=O)c2ccccc2[N+](=O)[O-])c1` gave FLuc modulator inactive, ELG1 genotox inactive, KinaseGlo FLuc inactive, NPC1 promoter act inactive, SMN2 splice up inactive and Rab9 promoter act inactive.
For CN(C)c1cccc(C(=O)NC2CCCCCC2)c1 the results were FLuc modulator 13.5µM, ELG1 genotox 18.4µM, KinaseGlo FLuc inactive, NPC1 promoter act inconclusive, SMN2 splice up 12.6µM and Rab9 promoter act 3.16µM.
Screening COCCOC(=O)C1=C(C)NC(C)=C(C(=O)OC/C=C/c2ccccc2)C1c1cccc([N+](=O)[O-])c1 (configuration not stated) returned NPC1 promoter act inactive and Rab9 promoter act inactive.
Cc1ccc(-n2c(C)cc(/C=N/NC(=O)CC3(C)OCCO3)c2C)c(C)c1 was read as FLuc modulator inconclusive, ELG1 genotox inactive, KinaseGlo FLuc inactive, NPC1 promoter act inactive, SMN2 splice up inactive and Rab9 promoter act inactive.
Cn1cc([N+](=O)[O-])c(C(=O)NCc2cc3ccccc3[nH]2)n1 was read as FLuc modulator inactive, ELG1 genotox inactive, KinaseGlo FLuc inactive, NPC1 promoter act inactive, SMN2 splice up inactive and Rab9 promoter act inactive.
For CCOC(=O)C1CCN(C(=O)C2CCN(c3nc4ccc(OC)cc4s3)CC2)CC1 the results were FLuc modulator 15µM, ELG1 genotox inactive, KinaseGlo FLuc inactive, NPC1 promoter act inactive, SMN2 splice up inactive and Rab9 promoter act inactive.
Screening CCN(CC)c1ccc(/C=N/N2CCN(Cc3ccccc3)CC2)c(O)c1 returned FLuc modulator inactive, ELG1 genotox inactive, KinaseGlo FLuc inactive, NPC1 promoter act inactive, SMN2 splice up inactive[1.84 µM] and Rab9 promoter act inactive.
`COc1ccc(-c2cn3nc(N4CCCC(C(=O)NCc5ccccc5Cl)C4)sc3n2)cc1` (configuration not stated) gave FLuc modulator 9.53µM.
Screening C=CCn1cccc(C(=O)Nc2cc(OC)ccc2OC)c1=O returned FLuc modulator inactive, ELG1 genotox inactive, KinaseGlo FLuc inactive, NPC1 promoter act inactive, SMN2 splice up inactive and Rab9 promoter act inactive.
For Cc1ccc(OCCn2c(=S)[nH]c3c(N)ncnc32)cc1 the results were FLuc modulator inconclusive, ELG1 genotox inactive, KinaseGlo FLuc inactive, NPC1 promoter act inactive, SMN2 splice up inactive and Rab9 promoter act inactive.
For CSc1cccc(-n2cc(-c3ccc4c(c3)OCO4)[nH]c2=O)c1 the results were FLuc modulator 21.3µM, ELG1 genotox inconclusive, KinaseGlo FLuc inactive, NPC1 promoter act inactive, SMN2 splice up inconclusive and Rab9 promoter act inconclusive.
`Cc1sc2nc3n(c(=O)c2c1C)Cc1ccccc1-3` gave FLuc modulator 3.8µM, ELG1 genotox inconclusive, KinaseGlo FLuc inactive, NPC1 promoter act inactive, SMN2 splice up 14µM and Rab9 promoter act inconclusive.
For Cc1ccccc1NC(=S)NNC(=O)c1ccoc1C the results were FLuc modulator inactive, ELG1 genotox inactive, KinaseGlo FLuc inactive, NPC1 promoter act inconclusive, SMN2 splice up inactive and Rab9 promoter act inconclusive.
Screening CCOC(=O)C1CCCN(C(=O)c2cnn3c(C(F)(F)F)cc(-c4ccccc4)nc23)C1 (configuration not stated) returned FLuc modulator inactive, ELG1 genotox inactive, KinaseGlo FLuc inactive, NPC1 promoter act inactive, SMN2 splice up inactive and Rab9 promoter act inactive.
COc1ccc(OC)c(S(=O)(=O)N2Cc3ccccc3CC2C(=O)Nc2nccs2)c1 (configuration not stated) was read as FLuc modulator inactive[2.3 µM], ELG1 genotox inactive, KinaseGlo FLuc inactive, NPC1 promoter act inactive, SMN2 splice up 35µM and Rab9 promoter act inconclusive.
For O=C(Nc1cc(NC(=O)c2ccccc2Cl)ccc1Cl)c1ccccc1 the results were FLuc modulator 12µM and SMN2 splice up inactive.
Screening COc1ccc(OCCn2c(=O)sc3ccccc32)cc1 returned FLuc modulator 19µM, ELG1 genotox inconclusive, KinaseGlo FLuc inactive, NPC1 promoter act inconclusive, SMN2 splice up inconclusive and Rab9 promoter act inconclusive.
For O=C(COC(=O)CNS(=O)(=O)c1ccc(F)c(F)c1F)NCCc1ccccc1 the results were FLuc modulator 5.4µM, ELG1 genotox inconclusive, NPC1 promoter act inconclusive and Rab9 promoter act inconclusive.
For COc1ccc(C2(O)C(=O)Nc3ccc(C)cc32)cc1OC (configuration not stated) the results were FLuc modulator inactive, ELG1 genotox inactive, NPC1 promoter act inactive and Rab9 promoter act inactive[1.84 µM].
`COc1cccc2c1C(=O)c1ccc3ccccc3c1C2=O` gave FLuc modulator 1.9µM, ELG1 genotox 13µM, KinaseGlo FLuc inactive, NPC1 promoter act inactive, SMN2 splice up 16µM and Rab9 promoter act inconclusive.
Screening O=C1CC(c2cccs2)Sc2nc3ccccc3n21 (configuration not stated) returned FLuc modulator 3.4µM, ELG1 genotox inconclusive, KinaseGlo FLuc inactive, NPC1 promoter act inactive, SMN2 splice up inconclusive and Rab9 promoter act inactive.
`CCOc1cc(/C=C2/COc3ccccc3C2=O)ccc1OCC(=O)N(C)C` gave FLuc modulator inactive, ELG1 genotox inactive, KinaseGlo FLuc inactive, NPC1 promoter act inactive, SMN2 splice up inactive and Rab9 promoter act inactive.
For Cc1ccc(C2c3c(oc4ccccc4c3=O)C(=O)N2CCCN2CCOCC2)o1 (configuration not stated) the results were FLuc modulator inactive, ELG1 genotox inactive, KinaseGlo FLuc inactive, NPC1 promoter act inactive, SMN2 splice up 7.08µM and Rab9 promoter act inactive.
Screening COc1ccc(NC(=O)CN(C)C(=O)c2cn(-c3ccccc3)nc2-c2cccs2)cc1 returned FLuc modulator 17µM, ELG1 genotox inactive, NPC1 promoter act inactive and Rab9 promoter act inactive.
Screening COC(=O)c1sc(-c2ccc(Cl)cc2)cc1N returned FLuc modulator 6.75µM, ELG1 genotox inconclusive, NPC1 promoter act 2.24µM and Rab9 promoter act 2.51µM.
Screening COc1cccc(CSc2nc3cc(OC)c(OC)cc3c3nc(CCn4nc(C)cc4C)nn23)c1 returned FLuc modulator inactive and SMN2 splice up inactive.
`CN(C)/C=N/c1ncc(C(=O)c2ccc(-c3ccccc3)cc2)s1` gave FLuc modulator 21.3µM, ELG1 genotox inactive, KinaseGlo FLuc inactive, NPC1 promoter act inactive, SMN2 splice up inactive and Rab9 promoter act inactive.
For Cc1ccccc1Nc1c(-c2cccnc2)nc2ccc(Br)cn12 the results were FLuc modulator inactive, ELG1 genotox inactive, KinaseGlo FLuc inactive, NPC1 promoter act inactive, SMN2 splice up inactive and Rab9 promoter act inactive.
Screening COc1ccc2nc(Cl)c(/C=N/Nc3ccccn3)cc2c1 returned FLuc modulator 0.54µM, ELG1 genotox inconclusive, KinaseGlo FLuc inactive, NPC1 promoter act inactive, SMN2 splice up inconclusive and Rab9 promoter act inconclusive.
Screening COC(=O)c1cc(-c2cccc(OC)c2)n[nH]1 returned FLuc modulator inconclusive, ELG1 genotox inactive, KinaseGlo FLuc inactive, NPC1 promoter act inactive, SMN2 splice up inconclusive and Rab9 promoter act inactive.
